Measured values from PMC4336329 (PLoS ONE, 2015).
The campaign covered roughly 310,000 compounds. About 14,000 (4.5%) showed an effect of 50% or more. The effect is printed as a negative number. For the sample, strong results were picked, then their nearest neighbours and some compounds at random.

The molecules below were run against human ether-à-go-go-related gene (hERG) potassium channel (human, UniProt Q12809) (assay: primary screen, population patch clamp on CHO cells stably expressing hERG; higher = less effect of the substance).
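Also: peak tail current of the secondary pulse compared with the same well before compound.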

Sequence of human ether-à-go-go-related gene (hERG) potassium channel (Q12809 whole entry, looked up): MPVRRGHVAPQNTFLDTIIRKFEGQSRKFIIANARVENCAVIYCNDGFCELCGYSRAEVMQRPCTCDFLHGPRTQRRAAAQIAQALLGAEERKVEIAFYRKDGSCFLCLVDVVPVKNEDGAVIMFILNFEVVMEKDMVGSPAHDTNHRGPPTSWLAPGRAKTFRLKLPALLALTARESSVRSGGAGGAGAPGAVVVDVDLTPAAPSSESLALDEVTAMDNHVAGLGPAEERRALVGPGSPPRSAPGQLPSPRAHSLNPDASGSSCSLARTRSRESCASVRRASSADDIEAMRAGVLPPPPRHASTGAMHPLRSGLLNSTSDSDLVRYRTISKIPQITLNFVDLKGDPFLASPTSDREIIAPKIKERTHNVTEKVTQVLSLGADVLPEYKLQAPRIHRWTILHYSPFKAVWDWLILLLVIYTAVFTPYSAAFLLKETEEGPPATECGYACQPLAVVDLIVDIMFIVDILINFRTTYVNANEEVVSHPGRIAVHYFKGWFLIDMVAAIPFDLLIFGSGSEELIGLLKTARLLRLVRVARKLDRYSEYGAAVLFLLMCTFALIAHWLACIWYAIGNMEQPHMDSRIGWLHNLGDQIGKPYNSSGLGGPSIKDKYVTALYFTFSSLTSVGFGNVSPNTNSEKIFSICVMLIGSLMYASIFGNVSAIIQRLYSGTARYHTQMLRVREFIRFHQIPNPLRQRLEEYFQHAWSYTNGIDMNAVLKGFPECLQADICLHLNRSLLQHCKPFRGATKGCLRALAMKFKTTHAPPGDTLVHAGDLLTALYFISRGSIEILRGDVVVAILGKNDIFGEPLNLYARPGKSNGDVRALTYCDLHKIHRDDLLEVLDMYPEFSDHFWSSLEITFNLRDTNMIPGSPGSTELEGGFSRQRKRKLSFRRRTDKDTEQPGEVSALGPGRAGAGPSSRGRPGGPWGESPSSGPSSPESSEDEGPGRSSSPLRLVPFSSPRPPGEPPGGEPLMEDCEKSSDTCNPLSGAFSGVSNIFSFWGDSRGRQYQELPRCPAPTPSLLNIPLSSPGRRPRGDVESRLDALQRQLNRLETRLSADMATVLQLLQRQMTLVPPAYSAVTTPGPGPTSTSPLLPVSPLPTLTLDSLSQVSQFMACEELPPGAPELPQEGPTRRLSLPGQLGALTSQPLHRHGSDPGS

Row | Compound | hERG current change (%, negative = inhibition) at 10uM [%]
1 | CC(C)N(CC#CC(O)(c1ccccc1)c1ccccc1)CCO | -28.1
2 | COC(=O)C1=C(c2ccc(Cl)c(C(F)(F)F)c2)C[C@@H]2CC[C@H]1N2C(=O)NCC1CC1 | -16.3
3 | CCCCNC(=O)c1sc2ncnc(N3CCc4ccccc4C3)c2c1C | -50.5
4 | Cc1ccc(OCCC(=O)Nc2ccc3c(c2)OCO3)cc1 | 0.269
5 | O=C(N/N=C/c1ccccc1C(=O)O)c1ccncc1 | 18.3
6 | COc1ccc(N(CC(=O)NC(C)C)S(=O)(=O)c2ccc(NC(C)=O)cc2)cc1 | 2.29
7 | COc1ccc(Nc2nc(-c3ccccc3F)nc3ccccc23)cc1OC | 0.695
8 | COc1ccc(NC(=O)Nc2nnc(-c3ccccc3SCc3ccccc3)s2)cc1 | 13.6
9 | O=[N+]([O-])c1ccc(-c2cc(-c3ccc(Cl)cc3)n[nH]2)cc1 | -4.49
10 | CCC1Nc2ncnc(N3CCCCC3)c2N(Cc2ccccc2)C1=O.O=C(O)C(F)(F)F (stereo not shown) | -4.8
11 | Cc1cc(C)c2c(N)c(S(=O)(=O)Cc3ccccc3)sc2n1 | -33.3
12 | O=C(NCCN1CCOCC1)c1ccccc1[N+](=O)[O-] | 1.06
13 | COC(=O)c1cc(S(=O)(=O)NCCc2ccc(Cl)cc2)c[nH]1 | -3.4
14 | CCc1cc2c(=O)n(Cc3ccco3)c(SCc3c(C)noc3C)nc2s1 | -5.47
15 | COc1ccc(-n2c(SCC(=O)Nc3nc(C)cs3)nnc2-c2ccoc2C)cc1 | -81
16 | COc1ccc(NC(=S)N2CCC(C(=O)c3ccc(C)cc3)CC2)c(OC)c1 | 24.7
17 | O=C(COC(=O)COc1ccccc1[N+](=O)[O-])Nc1ccccc1Br | 3.82
18 | CCOc1ccc(CNC(=O)CCCn2ccc3cc(S(=O)(=O)N4CCCC4)ccc32)cc1 | -32.7
19 | C/C(=N\NC(=O)CSc1nc(C)cc(C)n1)c1ccc([N+](=O)[O-])cc1 | -10.8
20 | CCCn1c(NCc2cc(OC)ccc2OC)nc2ccccc21 | -51.3
21 | Cc1ccc(OCC(=O)N(C)Cc2ccccc2)c([N+](=O)[O-])n1 | 3.95
22 | O=c1[nH]nc(Cc2ccccc2)c2ccccc12 | 4.16
23 | CN1CC(C(=O)c2ccc(Cl)cc2)C(c2ccc(Cl)cc2Cl)C1 (stereo not shown) | -49.2

Row | Compound | hERG current change (%, negative = inhibition) at 10uM [%]
24 | CCN(CC)c1ccc(/C=C/c2ccc3ccc(OC)cc3[n+]2CC)cc1.[I-] | -82
25 | CCOC(=O)N1CCN(/C=C(\C#N)c2nc3ccccc3s2)CC1 | -58.5
26 | CCCc1cc(=O)oc2c3c(cc(OCC(=O)NCCN4CCOCC4)c12)OC(C)(C)CC3 | -18.3
27 | O=C(CNc1cccc(S(=O)(=O)N2CCOCC2)c1)Nc1ccc(C(F)(F)F)cc1 | -44.2
28 | CC(=O)N1CCN(C(=O)c2ccc(-n3c(C)ccc3C)cc2)CC1 | -1.54
29 | CCOc1ccc(Cn2c(C)nc([N+](=O)[O-])c2SCC(O)CCl)cc1[N+](=O)[O-] (stereo not shown) | -68.2
30 | CCOC(=O)C(C)On1c(-c2ccc(Cl)cc2)nc2ccc([N+](=O)[O-])cc21 (stereo not shown) | -20.4
31 | COc1ccc(CNCCC(c2ccccc2)c2ccc(OC(C)C)cc2)cc1OC (stereo not shown) | -69.7
32 | Cc1ccc(C)c(S(=O)(=O)N2CCN(C(=O)c3ccc(N4CCCC4)c([N+](=O)[O-])c3)CC2)c1 | -9.46
33 | COc1cccc(-c2ccc(NC(=O)C3CCCN(CCCn4nc(C)cc4C)C3)cc2)c1 (stereo not shown) | -66
34 | O=C(CSc1ccccc1)Nc1ccc(N2CCN(c3ccccc3)CC2)c(F)c1 | 10.9
35 | CCOC(=O)CN(C#N)c1nc(C)cc(C)n1 | -7.84
36 | CCN1CCCC(OC(=O)C(c2ccccc2)c2ccccc2)C1.Cl (stereo not shown) | -66.1
37 | O=C(c1ccc(Cl)c(S(=O)(=O)N2CCCCC2)c1)N1CCN(c2ccccc2)CC1 | -26.5
38 | CCN(c1cccc(C)c1)S(=O)(=O)c1nnc(NC(=O)c2ccco2)s1 | 3.8
39 | CCOC(=O)C1CCN(c2c(NCCCN3CCCCC3)c(=O)c2=O)CC1 | 6.88
40 | Cc1ccc(C)c(NNC(N)=S)c1 | 14
41 | O=C(CCCc1ccccc1)N1CCN(C2CCCCC2)CC1 | -70.8
42 | Cc1cc(C(=O)NNC(=S)Nc2ccccc2C)cs1 | 18.8
43 | CCCCn1c(N)c(N(Cc2ccccc2OC)C(=O)c2cc(=O)[nH]c3ccccc23)c(=O)[nH]c1=O | 17.1
44 | CCN(CC(=O)N1CCCCC1)S(=O)(=O)c1ccccc1 | -7.12
45 | COc1ccc(OC)c(NC(=O)C2CC(=O)N(c3ccc(Br)cc3)C2)c1 (stereo not shown) | -33.6
46 | O=[N+]([O-])c1cc(S(=O)(=O)N2CCOCC2)ccc1OCc1cccc(Cl)c1 | 1.31
